Reference: PubChem BioAssay AID602396 (The Scripps Research Institute Molecular Screening Center, 2012)
The whole screen tested about 360,000 compounds, of which about 460 (0.13%) were called active. What follows is part of a selection rich in actives, with near analogues and random picks from the rest. A number with no mark means an inactive call.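 How the source made its calls: active means inhibition above the mean inhibition of all tested compounds plus 3 SD (cut at about 73% in these data); inactive means the rest.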

Each compound was assayed against Nuclear receptor subfamily 5 group A member 2 (Homo sapiens) (UniProt O00482) (assay: reduction of NR5A2-driven StAR reporter activity – cell-based, luminescence, HEK293T, StAR-luciferase reporter, primary screen (AID 602396;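 further: 0% = DMSO wells and 100% = reporter-only cells lacking LRH-1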)). Conditions: LRH-1 transfected, 24 h, at 3.6 µM, hits give high values.
Chain of Nuclear receptor subfamily 5 group A member 2 (Homo sapiens) (O00482 whole entry, looked up): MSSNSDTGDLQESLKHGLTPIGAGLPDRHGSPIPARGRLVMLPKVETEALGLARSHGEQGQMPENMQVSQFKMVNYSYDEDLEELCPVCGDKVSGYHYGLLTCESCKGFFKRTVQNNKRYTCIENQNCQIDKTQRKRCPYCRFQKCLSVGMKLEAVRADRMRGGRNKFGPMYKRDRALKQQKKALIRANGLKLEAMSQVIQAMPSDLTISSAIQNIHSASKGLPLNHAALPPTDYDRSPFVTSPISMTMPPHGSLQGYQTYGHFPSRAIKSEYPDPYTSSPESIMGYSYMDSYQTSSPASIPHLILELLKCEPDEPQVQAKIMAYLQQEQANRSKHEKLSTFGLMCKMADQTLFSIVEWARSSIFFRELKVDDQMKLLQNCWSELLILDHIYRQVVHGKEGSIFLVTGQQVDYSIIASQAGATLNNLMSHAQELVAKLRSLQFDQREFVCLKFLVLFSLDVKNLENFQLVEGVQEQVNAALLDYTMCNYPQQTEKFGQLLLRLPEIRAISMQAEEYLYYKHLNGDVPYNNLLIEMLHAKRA

Q: For COC(=O)c1cn(C)c2ccc(S(=O)(=O)N3CC(C)CC(C)C3)cc2c1=O (stereo not given), which inhibition is on record?
A: The inhibition was -9.25%.

Q: How did the inhibition turn out when CN(C)S(=O)(=O)c1ccc(N2CCCC2)c(C(=O)Nc2cccc(F)c2)c1 was run?
A: Its inhibition is 8.36%.

Q: Which inhibition does the source give for COc1ccc(C2(C)ON(c3ccccc3C(F)(F)F)C2=O)cc1 (stereo not given) here?
A: Its inhibition is -1.81%.

Q: CC(=O)c1cnc(SCC(=O)O)nc1C was tested. Which inhibition did it give?
A: The inhibition was -8.72%.

Q: Which inhibition does the source give for CC(=O)Nc1ccc(NC(=O)CSc2nnnn2-c2ccccc2F)cc1 here?
A: Its inhibition is 3.27%.

Q: [2H]C(CCOS(N)(=O)=O)c1ccccc1 (stereo not given) was tested. Which inhibition did it give?
A: The inhibition was 3.1%.

Q: With Cc1ccc(/C=C/C(=O)OCC(=O)Nc2cccnc2Cl)cc1 as the compound, how does the inhibition read?
A: Its inhibition is -17.1%.

Q: Which inhibition does the source give for O=C(CN(Cc1ccccc1)C(=O)c1ccc2c(c1)OCCO2)NCc1ccc2c(c1)OCO2 here?
A: Its inhibition is 4.07%.

Q: For CC1(C)CC(=O)C=C(c2ccc3ncccc3c2)C1, which inhibition is on record?
A: Its inhibition is 47.8%.

Q: For CCCCCCNC(=O)O[C@]12C[C@@H](C(=O)OC)[C@@H](C(=O)OC)C[C@@]1(O)CN(S(=O)(=O)c1ccc(C)cc1)C2, which inhibition is on record?
A: The inhibition was -18%.

Q: With CN(C)CCCn1c(N)c(C#N)c2nc(C#N)c(C#N)nc21 as the compound, how does the inhibition read?
A: The inhibition was -20%.

Q: How did the inhibition turn out when Cc1ccc(-c2ccnc3nc(Sc4ncc(C(F)(F)F)cc4Cl)nn23)cc1 was run?
A: Its inhibition is -3.99%.

Q: With CCCn1c(C)cc(C(=O)COC(=O)c2c(C)nn(-c3ccccc3)c2C)c1C as the compound, how does the inhibition read?
A: The inhibition was 7.52%.

Q: COc1ccc(C)cc1NC(=O)CSc1cccc[n+]1[O-] was tested. Which inhibition did it give?
A: Its inhibition is -14.4%.

Q: With CN(C)S(=O)(=O)c1ccc(Oc2ccc(S(=O)(=O)N(C)C)cc2)cc1 as the compound, how does the inhibition read?
A: The inhibition was 26%.

Q: How did the inhibition turn out when O=C(NCCCn1ccnc1)C(=O)c1cn(CC(=O)N2CCCCCC2)c2ccccc12 was run?
A: The inhibition was 9.94%.

Q: With O=C(COC(=O)c1ncc(Cl)c(Cl)c1Cl)NCc1cccs1 as the compound, how does the inhibition read?
A: Its inhibition is -2.02%.

Q: NC(=NC(=O)c1ccccc1)C1=C(O)CCC1=O was tested. Which inhibition did it give?
A: Its inhibition is -13.8%.

Q: CC1(C)CC(N2CCN(C(c3ccccc3)c3ccccc3)CC2)=CC(=[N+]2CCCCC2)C1 was tested. Which inhibition did it give?
A: The inhibition was 91.7% (active).

Q: How did the inhibition turn out when O=C(CN1CCN(S(=O)(=O)c2ccc3ccccc3c2)CC1)NC(=O)NC1CCCCC1 was run?
A: The inhibition was 14.8%.

Q: CC(c1cccnc1)N(CCN(C)C)C(=O)Nc1ccc(Cl)c(Cl)c1 (stereo not given) was tested. Which inhibition did it give?
A: Its inhibition is -1.18%.

Q: CCOc1ccc(N2CC(C(=O)N/N=C/c3sccc3C)CC2=O)cc1 (stereo not given) was tested. Which inhibition did it give?
A: Its inhibition is 3.97%.

Q: Which inhibition does the source give for Cn1cc(CNC(=O)c2ccc(OC3CCN(Cc4ccccn4)CC3)cc2)cn1 here?
A: The inhibition was 16.2%.

Q: Which inhibition does the source give for COc1ccccc1N1CCN(CC(=O)NCCc2ccc(S(N)(=O)=O)cc2)CC1 here?
A: The inhibition was 16.7%.

Q: With O=C(Nc1ccc2c(c1)OCCO2)C(c1ccc(F)cc1)N1CCCCC1 (stereo not given) as the compound, how does the inhibition read?
A: The inhibition was 4.16%.
